# High-throughput results from PubChem BioAssay.
# This is a sample that favours compounds with a hit; in the whole collection about 0.82% have one here.
# TcdB inh: blocks C. difficile toxin B glycohydrolase activity. P18177. TcdB glycohydrolase enzymatic assay, plate reader. inhibition, % at 9.99 µM. 350,000 compounds, 0.24% hits; in the data active = inhibition above about 10%
# PrPC surface inh: reduces human prion protein on the cell surface | P04156 | cell surface PrPC, TR-FRET read-out | inhibition, % at 13.8 µM | 370,000 compounds, 0.43% hits; in the data active = inhibition above about 24%; note: 0% = median of the test wells and 100% = reference compound wells
# VHR inh abs: inhibitors of human VHR1 phosphatase (DUSP3) | P51452 | recombinant VHR phosphatase, pNPP absorbance | inhibition, % at 13.3 µM | 290,000 compounds, 0.52% hits; in the data active = inhibition above about 50%
# * marks the source's active call; other numbers are inactive results; x = no result shown.
SMILES,TcdB inh,PrPC surface inh,VHR inh abs
NC1=C(Cl)C(=O)c2ccccc2C1=O,0,-12,x
O=C(Oc1ccc2ccccc2c1)C1CCC1,1,0,51*
C[C@@H]1CCCCO[C@@H](CN(C)S(=O)(=O)c2ccc(F)cc2)[C@H](C)CN([C@@H](C)CO)C(=O)c2cc(NC(=O)NC3CCCCC3)ccc2O1,-1,x,x
Cc1cc(=O)n2nc(N3CCC(C(=O)NCc4ccccc4)CC3)sc2n1,1,8,52*
O=C(N/N=C/c1ccc(O)c(O)c1)C1CC1,16*,3,x
COc1ccccc1NC(=O)N(CCN(C)C)Cc1cc2cc(C)ccc2[nH]c1=O,x,-1,52*
CCOc1ccc(N2C(=O)CC(Sc3ncccn3)C2=O)cc1 (configuration not stated),x,0,6
CN1C(=O)Cc2cc(S(=O)(=O)N3CCN(c4cccc(C(F)(F)F)c4)CC3)ccc21,-1,2,52*
Cc1c(C(=O)NCc2cccnc2)sc2nc(-c3ccc(F)cc3)cn12,6,12,12
COc1c2ccoc2c(OCC=C(C)C)c2oc(=O)ccc12,-1,-5,4
Cc1cc(NC(=O)CSc2nnc(CNC(=O)c3c(F)cccc3F)o2)no1,1,-6,53*
C/C(=N\N1C(C)CCCC1C)c1ccccc1O (configuration not stated),0,6,53*
CCn1nc(C)cc1C(=O)N1CCCC(C(=O)c2ccc(Oc3ccccc3)cc2)C1 (configuration not stated),1,2,57*
CNc1ncc(C(=O)c2ccc(Cl)c(Cl)c2)s1,x,6,33
CCCNC(=O)N1CC2(C1)[C@@H](c1ccccc1)[C@@H](CO)N2Cc1ccccn1,0,x,x
C[C@H](NC(=O)C[C@H]1CC[C@H](NC(=O)C2CC2)[C@@H](CO)O1)c1ccccc1,1,x,x
Cc1cc(C)c(S(=O)(=O)c2cccc(Cl)c2)c(Cl)n1,-7,7,9
CN1c2ccc(-c3ccccc3)cc2[C@H]2[C@H](CCN2C(=O)Cc2ccccc2)[C@@H]1CO,-1,x,x
CC(C)NC(=O)Cn1c(SCC(=O)N2CCCc3ccccc32)nc2ccccc21,x,-1,7
O=[N+]([O-])c1ccc(N2CCCCC2)cc1,0,-6,-8
O=C(Nc1cc(Cl)cc(Cl)c1)N[C@H]1CC[C@@H](CCNS(=O)(=O)c2cccc(F)c2)O[C@@H]1CO,3,x,x
CC1C(=O)C(C)C(c2ccc([N+](=O)[O-])cc2)NC1c1ccc([N+](=O)[O-])cc1 (configuration not stated),18*,-2,30
CCCc1cn(CC[C@@H]2CC[C@H](NC(=O)C3CC3)[C@@H](CO)O2)nn1,1,x,x
COCc1ccc(CN2CCC(n3nccc3NC(=O)C(OC)c3ccccc3)CC2)o1 (configuration not stated),-9,-1,-9
CN(C)c1nc(N(C)C)nc(N(C#N)CN2C(=O)c3ccccc3C2=O)n1,x,x,52*
SMILES,TcdB inh,PrPC surface inh,VHR inh abs
CC(C)c1nc(SCC(=O)NC2CCCC2)c2ccccc2n1,0,16,26
Nc1ccc(Sc2ccc(N)cc2)cc1,13*,6,x
CCCC(=O)Nc1c2c(nc3ccccc13)N(c1ccccc1)CC2,x,x,16
Cc1ccc(S(=O)(=O)CC(O)COc2ccc(C#N)cc2)cc1 (configuration not stated),0,7,31
O=C(CN1C(=O)CCC1=O)NNc1ccc2ccccc2c1,82*,14,20
C[C@@H]1CN([C@H](C)CO)C(=O)c2cccc(NS(=O)(=O)c3ccccc3)c2O[C@H]1CN(C)C(=O)Nc1ccc(F)cc1,3,x,x
Cc1cccc(-c2ccc([C@@H]3[C@@H](CO)N4CCCCN(S(=O)(=O)c5cn(C)cn5)C[C@@H]34)cc2)c1,0,x,x
Cc1cc(-n2c(=S)sc3c(=O)n(-c4ccc(F)cc4)c(SCC(=O)O)nc32)ccc1Cl,8,-5,10
CC(C)NC(=O)N1[C@H](CO)[C@@H](c2ccccc2)C12CN(C(=O)Cc1ccccc1)C2,-3,x,x
CCOc1ccc(-n2ccnc2SCC(=O)Nc2nnc(CC)s2)cc1,x,-2,55*
CC(Sc1nc(N)cc(=O)[nH]1)C(=O)NCC(=O)Nc1ccc(F)c(F)c1F (configuration not stated),11*,-2,x
Cc1cc2cc(CNC(=O)CCC(=O)O)ccc2n1C,1,-2,9
COc1ccc2c3c([nH]c2c1)[C@@H](CO)N(C(=O)c1cccc(F)c1)CC31CN(C(=O)c2cccc(F)c2)C1,-1,x,x
CCOc1ccccc1CN1CCNC(=O)C1CC(=O)NC1CCCCC1 (configuration not stated),-3,3,51*
O=C(NCC[C@H]1CC[C@@H](NC(=O)C2CCCCC2)[C@@H](CO)O1)Nc1ccc(Cl)cc1,0,x,x
Cc1noc(C)c1NC(=O)Nc1ccc2c(c1)C(=O)N([C@@H](C)CO)C[C@@H](C)[C@H](CN(C)C(=O)CCCN(C)C)OCCCC[C@@H](C)O2,-11,x,x
Cc1cc(N/N=C/c2ccc(O)cc2O)nc(N2CCOCC2)n1,15*,-6,9
C[C@@H]1CCCCO[C@H](CN(C)C(=O)CCCN(C)C)[C@H](C)CN([C@H](C)CO)C(=O)c2cc(NC(=O)Nc3cccc4ccccc34)ccc2O1,3,x,x
O=C(Nc1ccccc1Oc1cccnc1)C1CCCN(Cc2ccc(F)cc2)C1 (configuration not stated),1,1,57*
C[C@@H]1CN([C@@H](C)CO)C(=O)c2cc(NS(C)(=O)=O)ccc2O[C@@H](C)CCCCO[C@H]1CN(C)C(=O)Nc1ccc(C(F)(F)F)cc1,1,x,x
Cc1ccc(-n2c(=S)sc3c(=O)n(-c4ccccc4C)c(SCC(=O)O)nc32)cc1C,1,-1,-3
O=C(C[n+]1cc(Br)cc2ccccc21)c1ccccc1,2,-12,8
CO[C@@H]1CN(C)C(=O)c2cc(NC(=O)Nc3ccccc3F)ccc2OC[C@H](C)N(Cc2ccccc2C(=O)O)C[C@@H]1C,-4,x,x
COc1ccc(N2CCN(CCCNC(=O)COc3ccc(F)cc3)CC2)cc1,x,-9,x
CCCOc1nc(SCCC)nc2c1cnn2-c1ccccc1,0,2,53*
SMILES,TcdB inh,PrPC surface inh,VHR inh abs
COc1ccc(CNC(=O)c2sc(=O)n(Cc3cc(Cl)ccc3OC)c2C)cc1,1,-5,x
CCCNC(=O)N(C)C[C@@H]1Oc2cc(-c3ccncc3)ccc2S(=O)(=O)N([C@@H](C)CO)C[C@H]1C,0,x,x
CCCNC(=O)Cn1c(=O)n(CC(=O)N2CCCCC2)c(=O)c2sccc21,-2,3,56*
CCOc1ccc(-n2nc3c(Cl)nnc(C)c3c2C)cc1,1,0,-11
CCOc1cc(C2C(C#N)=C(N)OC(C)=C2C(C)=O)c(Br)c(Br)c1OC(C)C (configuration not stated),x,x,18
C[C@@H]1CN([C@@H](C)CO)C(=O)c2cc(NS(=O)(=O)c3ccccc3)ccc2O[C@@H](C)CCCCO[C@@H]1CN(C)C(=O)c1ccncc1,-1,x,x
CCOC(=O)c1nnn(-c2nonc2N)c1-c1ccc(F)cc1,12*,-5,9
COc1ccc(OC)c(NC(=O)C2CC(=O)N(c3ccccc3)C2)c1 (configuration not stated),x,2,-2
CO[C@@H]1CN(C)C(=O)c2cc(NS(=O)(=O)c3ccc(C)cc3)ccc2OC[C@@H](C)N(Cc2nccs2)C[C@H]1C,-1,x,x
Cc1cc(C2(c3ccc(O)c(C)c3)OC(=O)c3ccccc32)ccc1O,-3,2,32
CO[C@@H]1CN(C)C(=O)c2ccc(NC(=O)C3CC3)cc2OC[C@@H](C)N(Cc2cccc(F)c2)C[C@H]1C,-1,x,x
C[C@H](CO)N1C[C@H](C)[C@H](CN(C)Cc2ccc(Oc3ccccc3)cc2)Oc2cc(-c3ccncc3)ccc2S1(=O)=O,17*,x,x
